Calls of active or inactive are those of the source. No rule for the calls is given here.
Assay: PLAP enzyme activity inhibition – biochemical, colorimetric, counter-screen, dose response (AID 779)
Settings: colorimetric OD read-out
With `CC(=O)OC1(c2ccc(C)cc2)CN2CCC1c1ccccc12` (stereo not given) the IC50 was > 50 µM (inactive).
With `CCCCOP(=O)(OCCCC)/C(C#N)=C(/C)O` the IC50 was > 50 µM (inactive).
With `Cc1cc(C=C2C(=O)N(C)C(=S)N(C)C2=O)c(C)n1C1CCCCC1` the IC50 was > 50 µM (inactive).
For `CN1/C(=C\C=C\C2=[N+](C)c3ccc4ccccc4c3C2(C)C)C(C)(C)c2ccccc21`, the IC50 was > 50 µM (inactive).
With `COc1ccc(C(=O)CN2CCOCC2)cc1F` the IC50 was > 50 µM (inactive).

Reference: PubChem BioAssay AID779 (Sanford-Burnham Center for Chemical Genomics, 2007)
